Source: PubChem BioAssay AID1117319 (Southern Research Institute, 2015)
Screen size: about 260,000 compounds; about 1,500 (0.58%) were called active. Inconclusive results (about 5%) are left out.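 The calls were made as follows: active = inhibition above a set limit at one or more doses, reproduced on every date tested; inconclusive = results disagree between test dates, or hit never tested in dose response; inactive = the rest.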 Only a sample is shown. Results with a measured potency or affinity are listed apart.

What follows are compounds tested against Virion infectivity factor (Human immunodeficiency virus type 1 group M subtype B (isolate BH10)) + Virion infectivity factor (Human immunodeficiency virus type 1 group M subtype B (isolate BRU/LAI)) + Virion infectivity factor (Human immunodeficiency virus type 1 group M subtype B (isolate PCV12)) + Virion infectivity factor (Human immunodeficiency virus type 1 group M subtype B (isolate HXB2)) + DNA dC->dU-editing enzyme APOBEC-3G (Homo sapiens) (UniProt P69720+P69721+P69722+P69723+Q9HC16) (assay: HIV-1 Vif–A3G interaction blockers – biochemical, TR-FRET, GST-Vif 1-94, biotin-A3G peptide, dose response retest, primary screen (AID 1117319;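 also: Vif residues 1-94 fused to GST binding biotinylated APOBEC3G peptide 110-148; 0% = full assay without inhibitor and 100% = GST in place of GST-Vif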)). Settings: TR-FRET GST-Vif / biotin-A3G peptide binding; stronger effect = higher value.

inhibition, inactive:
O=C(COC(=O)/C=C/c1cccc(Br)c1)NCCC1=CCCCC1 12.4%
Cc1cc(C(=O)N2CCN(c3ccccc3Cl)CC2)c(C)o1 3.3%
C=CCNc1nc(-c2ccc(OC)cc2OC)cs1 -8.96%
COc1cc(NC(=O)COc2ccc(Cl)cc2)ccc1NC(=O)C(C)C 1.28%
CCCSc1cc(N)cc([N+](=O)[O-])c1 -12.3%
CCN(CC)CCN(C(=O)CCS(=O)(=O)c1ccccc1)c1nc2cc(C)cc(C)c2s1 7.31%
O=C(CSc1ncn[nH]1)Nc1ccc2c(c1)CCC2 -3.75%
N#Cc1ccc(/C=N/NC(=S)Nc2ccc(S(=O)(=O)N3CCOCC3)cc2)cc1 27.6%
CCCOc1ccc(/C=N/NC(=S)Nc2ccccc2[N+](=O)[O-])c(O)c1 5.31%
O=[N+]([O-])c1cc(/C=N/NC(=S)Nc2ccccc2Cl)ccc1Cl 8.67%
O=S(=O)(c1ccc(NC(=S)N/N=C/c2ccc(N3CCOCC3)cc2)cc1)N1CCOCC1 0.51%
CCOc1ccc(/C=N/NC(=O)C(OC)c2ccccc2)cc1 (configuration not stated) -8.04%
Cc1nnc(N(C)C(=O)c2cccnc2)s1 -3.79%
COc1cc(C(=O)N/N=C/c2ccc(OC)c(CN3CCN(c4ccc(F)cc4)CC3)c2)ccc1O -4.76%
COc1ccc(/C=N/NC(=O)c2ccccc2)cc1CN1CCN(c2ccc(F)cc2)CC1 1.7%
COc1ccc(/C=N\NC(=O)c2cccc([N+](=O)[O-])c2)cc1Cn1cc([N+](=O)[O-])cn1 9.14%
COc1ccc(/C=N/NC(=O)c2ccccc2O)cc1Cn1cc([N+](=O)[O-])cn1 22.8%
CC(=O)Oc1cc2c(cc1OC(C)=O)C(=O)CCCC2 -3.59%
CCc1cccc2c(C(=O)CSc3nncn3C)c[nH]c12 3.36%
O=C(COC(=O)c1ccccn1)NCc1cccc(Cl)c1 11.7%
CCC1CCCCN1C(=O)c1ccccc1OC1CCN(S(C)(=O)=O)CC1 (configuration not stated) 6.69%
Cc1c(Cl)cc(C(C)C)c(O)c1CN1CCOCC1 -0.22%
Oc1c(CN2CCOCC2)cc(-c2ccccc2)cc1CN1CCOCC1 2.33%
O=C(NCCCN1CCOCC1)c1csc2c1CCCC2 -1.89%
CCOc1ccc(-c2cc(C(=O)NCCCN3CCOCC3)c3ccccc3n2)cc1 -4.67%
COc1ccc(C2NC(=O)NC(O)(C(F)(F)F)C2C(=O)c2ccccc2)cc1OC (configuration not stated) -3.65%
O=C1NC(c2cn(-c3ccccc3)nc2-c2cccs2)C(C(=O)c2cccnc2)C(O)(C(F)(F)F)N1 (configuration not stated) 1.08%
CCC(Oc1ccccc1)C(=O)Nc1ccc(S(=O)(=O)N2CCOCC2)cc1 (configuration not stated) 15.9%
CCc1nc(SCC(=O)N2CCCC2)c2ccccc2n1 14.3%
CCOc1cc(C(=O)Nc2ccc(N3CCOCC3)cc2)cc(Br)c1OC 12.9%
Cc1ccc(S(=O)(=O)Nc2cc(C(F)(F)F)ccc2N2CCOCC2)cc1 1.57%
O=S(=O)(Nc1cc(C(F)(F)F)ccc1N1CCOCC1)c1ccccc1 2.04%
COc1ccc(NS(=O)(=O)c2cccc(C(=O)NCC3CCCO3)c2)cc1 (configuration not stated) 1.68%
COc1ccccc1N1CCN(CC(=O)Nc2cccc(F)c2)CC1 -5.83%
O=C(CN1CCN(Cc2ccccc2)CC1)Nc1ccc2c(c1)CCC2 -3.36%
O=C(CN1CCCC1)Nc1ccc2c(c1)CCC2 -3.44%
CC1CCN(CCNC(=O)c2ccc(NC(=O)C3CCCO3)cc2)CC1 (configuration not stated) 2.71%
O=C(Nc1ccc2c(c1)CN(Cc1ccccc1O)CC2)C1CCCO1 (configuration not stated) -4.54%
O=C(O)c1ccc(NS(=O)(=O)c2cc(Cl)ccc2Cl)cc1O 3.01%
CCc1ccc(CC)c(S(=O)(=O)Nc2ccc(O)c(C(=O)O)c2)c1 -4.21%
O=C(Nc1ccc(Br)cc1)C1CCN(C(=O)c2ccc(F)cc2)CC1 -10.6%
CCOC(=O)c1cnc(SCC(=O)OCC(=O)N(CC)C2CCS(=O)(=O)C2)nc1N (configuration not stated) 4.12%
COc1cccc(NC(=O)CN(C)C(=O)/C=C/c2cn(Cc3ccccc3)nc2-c2cccnc2)c1 -9.6%
O=C(Nc1ccc(F)cc1)C(c1ccccc1)N1CCN(S(=O)(=O)c2c(F)cccc2F)CC1 (configuration not stated) 22.6%
Cc1ccc(S(=O)(=O)N2CCN(C(C(=O)Nc3ccc(F)cc3)c3ccccc3)CC2)cc1 (configuration not stated) 69.8%
CC(C)OCCCN1C=C2C(=O)C(C)(OC(=O)CCc3ccccc3)C(=O)C=C2C=C1c1ccc(C#N)cc1 (configuration not stated) 12.3%
COC(=O)CCC(=O)OC1(C)C(=O)C=C2C=C(C3CC3)N(CCCOC(C)C)C=C2C1=O (configuration not stated) 20.5%
COc1ccc(N2C=C3C(=O)C(C)(OC(=O)CCc4ccccc4)C(=O)C=C3C=C2c2ccc(C#N)cc2)cc1 (configuration not stated) 11.3%
COC(=O)CCC(=O)OC1(C)C(=O)C=C2C=C(C3CC3)N(Cc3ccc(OC)cc3)C=C2C1=O (configuration not stated) 31.5%
O=[N+]([O-])c1ccc2nc(SCc3ccccc3Cl)sc2c1 2.57%
CC(C)n1c(SCC(=O)N2c3ccccc3Sc3ccccc32)nc2c1c(=O)n(C)c(=O)n2C 1.71%
Cc1ccc2cccc(SCC(=O)NCc3ccco3)c2n1 5.4%
Cc1ccc(S(=O)(=O)N(C)c2ccc(C(=O)NCC(c3ccco3)N3CCCC3)cc2)cc1 (configuration not stated) -9.74%
CC(C)(C)c1ccc(/C=C/C(=O)N2CCc3ccccc3C2)cc1 7.01%
Cc1ccc(/C=C/C(=O)N2CCc3ccccc3C2)cc1 0%
CC12CCC(=O)C=C1CCC1C2C(O)CC2(C)C1CCC2(O)C(=O)COC(=O)COCC(=O)O (configuration not stated) 0.66%
CNC(=O)COC(=O)c1cc2c(s1)CCCC2 0.25%
COc1ccccc1NC(=O)c1ccc(NC(=O)c2cc3c(s2)CCC3)cc1 -2.47%
Cc1c(/C=N/O)c2ccccn2c1C(=O)c1ccc(F)cc1 -0.95%
CC(C)C1CC(C(F)(F)F)n2nc(C(=O)O)cc2N1 (configuration not stated) 7.12%
Cc1cc(C)nc(SCc2nnc(SCC(=O)Nc3nc(-c4ccccc4)cs3)n2C)n1 -21.4%
Cc1ccc(N2CCN(c3ccc(C)cc3)C2c2cccnc2)cc1 -3.62%
Cc1ccc(N2CCN(c3ccc(C)cc3)C2c2ccncc2)cc1 13.1%
N#CCCN(C(=O)COC(=O)c1cc(S(=O)(=O)N2CCOCC2)ccc1Cl)c1ccc(F)cc1 -1.91%
CC(=O)Nc1ccc2nc(NC(=O)CS(=O)(=O)c3ccccc3)sc2c1 5.59%
Cc1[nH]c(=O)[nH]c(=O)c1S(=O)(=O)Nc1cccc(C(F)(F)F)c1 -6.82%
Cc1ccc(NS(=O)(=O)c2c(C)[nH]c(=O)[nH]c2=O)cc1C 0.84%
Cc1ccc(C)c2[nH]c(=O)c(CCNC(=O)c3cc4ccccc4o3)cc12 24.9%
O=C(Cc1ccccc1)NC1CCN(C(=O)c2ccc([N+](=O)[O-])cc2)CC1 -1.3%
CCOc1ccccc1CN1CCN(Cc2csc(C(C)=O)c2)CC1CCO (configuration not stated) 3.88%
Nc1nonc1C(=O)N/N=C/c1ccc(-c2cccc([N+](=O)[O-])c2)o1 -3.49%
Cc1cc([N+](=O)[O-])c(C)cc1-c1ccc(/C=N/NC(=O)Cn2nnnc2N)o1 9.49%
C=CCN1C(=O)C(CC(=O)Nc2ccc(C)cc2)SC1=Nc1c(C)n(C)n(-c2ccccc2)c1=O (configuration not stated) 4.69%
O=C(Cc1c(F)cccc1Cl)NCc1cccnc1 -4.5%
CC(=O)Nc1ccc(OCC(O)CN2CCN(c3ccc(Cl)cc3)CC2)cc1 (configuration not stated) 22.8%
CC1(C)NC(=O)N(CCSc2ccc(Cl)cc2)C1=O -1.11%
Cc1ccc(SCCCCN2C(=O)NC(C)(C)C2=O)cc1 -3.51%
CCc1cccc(CC)c1NC(=O)C(NS(=O)(=O)c1cccs1)c1ccccc1 (configuration not stated) 9.9%
CCOC(=O)C1=C(COC(=O)c2ccc(Cl)nc2)NC(=O)NC1C (configuration not stated) 5.43%
O=C(O)CCCCCCCCCCC1CCC(O)C1O (configuration not stated) -4.99%
CC1NC(=O)NC1CCCCC(=O)O (configuration not stated) 3.51%
CC(=O)N(c1ccccc1C)c1ccccc1C -4.05%
CSCCC(NC(=O)c1ccccc1)C(=O)NCCCSc1ccccc1 (configuration not stated) -3.49%
O=C(CCC1CCCC1)NNC(=O)c1ccccc1O -4.22%
COc1ccc(CCNC(=O)COc2ccc(S(=O)(=O)N3CCCC3)cc2)cc1 -4.34%
CC(C)NS(=O)(=O)c1ccc(OCC(=O)NCCC2=CCCCC2)cc1 2.83%
Cc1nnc(SCC(=O)N2CCN(S(=O)(=O)c3ccccc3)CC2)s1 -8.25%
CCc1ccc(/C=N/n2c(C3CCCCC3)n[nH]c2=S)cc1 -5.47%
CC(C)(CO)NCc1cc(Br)ccc1OCc1ccccc1 -4.77%
CCC1=NN2C(=N)/C(=C\c3ccc(OCCOc4ccc(NC(C)=O)cc4)c(OC)c3)C(=O)N=C2S1 -0.34%
COc1ccc(OC)c(N)c1 14.5%
COc1ccc(C(=O)c2ccc(OC)cc2O)c(O)c1 4.6%
